PAFAH2 FP inh – PAFAH2 enzyme inhibitors, primary screen, biochemical, fluorescence polarization, human; inhibition, % at 3.39 µM; Platelet-activating factor acetylhydrolase 2, cytoplasmic (Homo sapiens), Q99487; recombinant PAFAH2, FP-rhodamine activity probe; actives 0.99% (n = 340,000); AID 492956, 2010;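 active = inhibition above the mean over all tested compounds plus 3 SD, cut at about 30% in these data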;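 also: inhibitors block probe labeling of enzyme so polarization drops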
PAFAH1B3 inh – PAFAH1B3 enzyme inhibitors, primary screen, biochemical, fluorescence polarization, human | Platelet-activating factor acetylhydrolase IB subunit alpha1 (Homo sapiens), Q15102 | recombinant PAFAH1B3, FP-rhodamine probe | inhibition, % at 3.39 µM | actives 0.28% (n = 340,000) | AID 492972, 2010;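 active = inhibition above the screen-wide average of all tested compounds plus 3 SD, cut at about 25% in these data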
Target sequence (Q15102 whole entry, looked up): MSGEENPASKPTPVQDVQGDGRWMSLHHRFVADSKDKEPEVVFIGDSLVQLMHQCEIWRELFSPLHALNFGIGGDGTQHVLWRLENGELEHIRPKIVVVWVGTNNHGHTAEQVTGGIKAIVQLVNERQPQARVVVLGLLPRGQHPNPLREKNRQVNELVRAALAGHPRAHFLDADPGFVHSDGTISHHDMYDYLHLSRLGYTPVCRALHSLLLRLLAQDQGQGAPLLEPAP
Fam108B counter – mouse Fam108B serine hydrolase inhibitors, primary screen, counter-screen for RBBP9 inhibitor project, biochemical, fluorescence polarization | recombinant Fam108B, FP-Rh probe fluorescence polarization | actives 0.33% (n = 300,000) | AID 1947, 2009 | inhibition, % at 9.51 µM;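 active = inhibition above the screen mean inhibition plus 3 SD, computed separately per campaign, cut at about 18% in these data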;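 also: inhibitors lower polarization as less probe binds the enzyme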
pPAFAH inh – pPAFAH enzyme inhibitors, primary screen, biochemical, fluorescence polarization, human. Platelet-activating factor acetylhydrolase (Homo sapiens), Q13093. recombinant pPAFAH, FP-rhodamine probe fluorescence polarization. inhibition, % at 3.39 µM. actives 1.5% (n = 330,000);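 active = inhibition above the mean inhibition across the screen plus 3 SD, cut at about 25% in these data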;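 also: inhibitors block binding of the rhodamine activity-based probe so polarization drops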
PAFAH1B2 FP inh – PAFAH1B2 enzyme inhibitors, primary screen, biochemical, fluorescence polarization, human; recombinant PAFAH1B2, FP-rhodamine activity probe; inhibition, % at 3.39 µM; actives 1.2% (n = 340,000); AID 492953, 2010;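 active = inhibition above the mean of all tested compounds plus 3 SD, cut at about 24% in these data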
Target sequence (P68402 whole entry, looked up): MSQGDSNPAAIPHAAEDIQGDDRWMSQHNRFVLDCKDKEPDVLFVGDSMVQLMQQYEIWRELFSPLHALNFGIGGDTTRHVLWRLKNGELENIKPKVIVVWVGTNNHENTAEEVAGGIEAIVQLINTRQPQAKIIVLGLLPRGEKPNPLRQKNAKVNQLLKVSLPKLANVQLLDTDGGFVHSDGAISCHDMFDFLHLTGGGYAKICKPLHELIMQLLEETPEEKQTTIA
PME-1 inh – PME-1 inhibitors via competitive probe labeling, primary screen, biochemical, fluorescence polarization, FP-Rh probe, HTS; Protein phosphatase methylesterase 1 (Homo sapiens), Q9Y570; recombinant PME-1; inhibition, % at 5.9 µM; actives 0.53% (n = 320,000); AID 2130, 2009;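 active = inhibition above the campaign mean of all compounds plus 3 SD, cut at about 26% in these data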;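 also: competitive labeling of PME-1 active site by serine hydrolase directed probe; inhibitors block probe labeling so polarization falls and inhibition rises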
Large screens that a line does not name were inactive. This is a sample that favours compounds with a hit; in the whole collection about 2.8% have one here.

O=C(NCCc1ccc(Cl)cc1)c1ccc(=O)[nH]c1	PAFAH1B2 FP inh 30
COC(=O)C(Cc1ccccc1)NC(=O)CCC(=O)NC(C)CCc1ccccc1 (stereo not drawn)	PAFAH1B2 FP inh 27
O=C(O)CC/C(=C\c1ccc(N2CCOCC2)c([N+](=O)[O-])c1)c1nc2ccccc2s1	PAFAH1B2 FP inh 91.7 (no result: Fam108B counter, pPAFAH inh, PME-1 inh)
CC1CCN(S(=O)(=O)c2ccc3[nH]c(=O)c(=O)[nH]c3c2)CC1	PAFAH1B2 FP inh 60
O=C(NNc1c2ccccc2nc2ccccc12)c1ccccc1O	pPAFAH inh 32, PME-1 inh 54
COc1cccc(-c2nc(-c3ccc4c(c3)-c3ccccc3S4(=O)=O)c(-c3ccccc3)[nH]2)c1OC	none
CN(c1ccccc1)S(=O)(=O)c1cccc(NC(=O)CN2CCc3ccccc3C2)c1	none
O=C(CCNS(=O)(=O)c1ccccc1)OCC(=O)c1ccc(Cl)cc1	pPAFAH inh 26
Cc1ccc(NC2=C(Cl)C(=O)OC2OC(=O)c2ccccc2)c(C)c1 (stereo not drawn)	none
COc1ccc(CC(=O)OCc2csc(CC(=O)Nc3ccc(C)cc3)n2)cc1	pPAFAH inh 27 (no result: Fam108B counter, PME-1 inh)
N#CCC(=O)c1sccc1-n1cccc1	pPAFAH inh 34
Cc1ccc(NC(=S)NC(=O)/C=C/c2ccco2)c(O)c1	pPAFAH inh 30
N/C(Cc1cccc2ccccc12)=N\OC(=O)c1cccs1	none
COc1ccc(-c2nnc(C)c3nocc23)cc1	pPAFAH inh 25
COc1cccc(C2CC(=O)Nc3cc(OC)c(OC)cc32)c1 (stereo not drawn)	none (no result: Fam108B counter, pPAFAH inh, PME-1 inh)
Cc1c(N=C2NC(=O)/C(=C/c3ccc(O)cc3)S2)c(=O)n(-c2ccccc2)n1C	none
Cc1c(OCC(=O)N[C@@H](CSCc2ccccc2)C(=O)O)ccc2c3c(c(=O)oc12)CCC3	PAFAH1B2 FP inh 24 (no result: Fam108B counter, pPAFAH inh, PME-1 inh)
COc1ccc(NC(=O)COC(=O)CC2CC3CCC2C3)c([N+](=O)[O-])c1 (stereo not drawn)	PAFAH2 FP inh 53.9, pPAFAH inh 32.6
O=S1(=O)CCOC[C@H](CC2CCCCC2)N1Cc1cccc(F)c1	PAFAH1B2 FP inh 24
Cc1cc(/C=C2/C(=O)N(C)C(=S)N2C)c(C)n1C1CC1	none
O=C(NNc1c2ccccc2nc2ccccc12)c1cccc(O)c1	pPAFAH inh 26, PME-1 inh 40
Cc1ccc(O)c(NC(=O)CSc2n[nH]c(-c3ccccc3)n2)c1	none
CCN(C(=O)c1ccncc1)c1c(N)n(Cc2ccccc2)c(=O)[nH]c1=O	none (no result: Fam108B counter, pPAFAH inh, PME-1 inh)
O=C(O)c1cc(N/N=C/c2ccc(-c3ccc(F)cc3)o2)ccc1Cl	pPAFAH inh 31.3
CC(C)C(OC(=O)C1=Cc2ccccc2OC1)C(=O)NCC1CCCO1 (stereo not drawn)	none (no result: Fam108B counter, pPAFAH inh, PME-1 inh)
C[C@@H]1O[C@@H](OC2C(O)C(OCCc3ccc(O)c(O)c3)OC(CO)C2OC(=O)/C=C/c2ccc(O)c(O)c2)[C@H](O)[C@H](O)[C@H]1O (stereo partly drawn)	pPAFAH inh 46 (no result: PAFAH2 FP inh, PAFAH1B3 inh, PAFAH1B2 FP inh)
CCOC(=O)C(C)On1c(-c2ccccc2)nc2ccc([N+](=O)[O-])cc21 (stereo not drawn)	PME-1 inh 27.4
CC(C)(C)NC(=O)NC(=O)C[n+]1ccc(Cc2ccc([N+](=O)[O-])cc2)cc1	none
Cc1ccc(NC(=O)CCN2C(=O)c3cccc([N+](=O)[O-])c3C2=O)c(Br)c1	none
COc1cccc(C2CC(=O)Nc3cc4c(cc32)CCC4)c1 (stereo not drawn)	pPAFAH inh 31.9
O=C(NC(=S)Nc1ccccc1F)C1CCCCC1	none
O=C(NNC(=O)c1ccccc1Cl)c1cccs1	none
Nc1cccc2nsnc12	none
Cc1ccc(-c2nc(Nc3ccccc3)n[nH]2)cc1	PME-1 inh 41
CCc1cc(=O)oc2cc(OC(C)C(=O)NCC3CCC(C(=O)O)CC3)c(Cl)cc12 (stereo not drawn)	none
N#Cc1c(Nc2ccccc2)c(/C=N/NCCO)c[nH]c1=O	pPAFAH inh 26
C/C(=N\Nc1ccc(Cl)c(C(=O)O)c1)c1ccc2c(c1)OCO2	none
CC1CN=C(N(C(=O)Nc2ccccc2)C(C)c2ccccc2)S1 (stereo not drawn)	none
CCOc1ccc(NS(=O)(=O)c2cc3c4c(c2)CCN4C(=O)CC3)cc1	pPAFAH inh 24.9
CN(CCOc1ccc(Cl)cc1)C(=O)c1cc(-c2ccco2)nc2ccccc12	pPAFAH inh 25.6
